{
  "source": "PubChem BioAssay (NCATS)",
  "note": "Inconclusive results are not listed. Unmarked numbers belong to inactive results. The call rests on the fitted dose curve; in most records, active means well fitted inhibition curve with a large enough effect; inconclusive means small, poorly fitted or top-dose-only effect; inactive means flat fitted curve, though single readings scatter.",
  "data": [
    {"system": "CP250", "assay": "qHTS profiling for inhibitors of Plasmodium falciparum proliferation (AID 504749);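 further: 0% = DMSO vehicle and full inhibition = artemisinin control; nearly all actives have a fitted effect of over 60% in size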", "settings": "P. falciparum in erythrocytes, SYBR Green DNA, 72 h; series mostly up to 28.7 µM; activity, negative = inhibition: at the top concentration", "how_it_was_run": "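Infected RBCs, 0.3% parasitemia/2.5% Hct final; cpd 72 h, 37 C, 5% CO2; lysis buffer with saponin/triton/SYBR Green I, o/n RT dark; FI 485/535; norm. to artemisinin (0.29 uM) and DMSO.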", "values": [
      {"smiles": "CCCOC(=O)c1ccccc1O", "activity, negative = inhibition": "-5.96%"},
      {"smiles": "COc1cc2c(cc1OC)[C@@H](Cc1cc(OC)c(OC)c(OC)c1)[N+](C)(CCCOC(=O)CC/C=C/CCC(=O)OCCC[N+]1(C)CCc3cc(OC)c(OC)cc3[C@H]1Cc1cc(OC)c(OC)c(OC)c1)CC2", "note": "(stereo partly specified)", "activity, negative = inhibition": "8.14%"},
      {"smiles": "OC[C@H]1O[C@@](CO)(O[C@H]2O[C@H](CO)[C@@H](O)[C@H](O)[C@H]2O)[C@@H](O)[C@@H]1O", "activity, negative = inhibition": "0.526%"},
      {"smiles": "CCC(Cc1c(I)cc(I)c(O)c1I)C(=O)O", "note": "(stereo unspecified)", "activity, negative = inhibition": "9.85%"},
      {"smiles": "Nc1ncnc2c1ncn2CCOCP(=O)(O)O", "activity, negative = inhibition": "8.12%"},
      {"smiles": "O=C(O)CCC/C=C\\C[C@@H]1[C@@H](/C=C/[C@@H](O)COc2cccc(Cl)c2)[C@H](O)C[C@@H]1O", "activity, negative = inhibition": "7.16%"},
      {"smiles": "N=C(N)n1cccn1", "activity, negative = inhibition": "2.42%"},
      {"smiles": "CCSc1ccc2c(c1)N(CCCN1CCN(C)CC1)c1ccccc1S2", "activity, negative = inhibition": "-4.32% [at 12.8 µM]"},
      {"smiles": "CC(C)c1nc(N(C)S(C)(=O)=O)nc(-c2ccc(F)cc2)c1/C=C/C(O)CC(O)CC(=O)O", "note": "(stereo unspecified)", "activity, negative = inhibition": "4.74%"},
      {"smiles": "CCOC(C)OCC", "activity, negative = inhibition": "-2.17%"},
      {"smiles": "NCCN", "activity, negative = inhibition": "5.33%"},
      {"smiles": "CC(CC=O)CCCC(C)(C)O", "note": "(stereo unspecified)", "activity, negative = inhibition": "-6.28%"},
      {"smiles": "CC(C)(COP(=O)(O)OP(=O)(O)OC[C@H]1O[C@@H](n2cnc3c(N)ncnc32)[C@H](O)[C@@H]1OP(=O)(O)O)C(O)C(=O)NCCC(=O)NCCS", "note": "(stereo partly specified)", "activity, negative = inhibition": "9.06%"},
      {"smiles": "O=C1c2ccccc2CN2C(=O)c3ccccc3CN12", "activity, negative = inhibition": "9.8%"},
      {"smiles": "O=C1c2ccccc2C(=O)C1c1ccc(F)cc1", "activity, negative = inhibition": "-5.74%"},
      {"smiles": "CNC(=O)C[C@@H](N)C(=O)N[C@@H](C(=O)N[C@@H]1C(=O)N2[C@@H]1SC(C)(C)[C@@H]2C(=O)O)c1ccc(O)cc1", "activity, negative = inhibition": "4.03%"}
    ]}
  ]
}
